IL-1B inflam inh = qHTS for Inhibitors of Inflammasome Signaling: IL-1-beta AlphaLISA Primary Screen | 360,000 compounds, 4.7% hits | AID 743279, 2014 | THP-1 LPS/ATP IL-1B secretion, AlphaLISA, 16 h; hits give low values | activity change, % at 57.5 µM; in the data active means activity change below about -50%; inconclusive means mostly about -30% to -49%
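THP-1 cells pretreated 1 hr with compounds (up to 57.5 uM final), then stimulated with LPS (250 ng/mL final) plus ATP (1.25 mM final); secreted IL-1B measured by AlphaLISA after 16 hr, decreased signal indicating inhibition.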
ATXN viability = Viability Counterscreen for Primary qHTS for Inhibitors of ATXN expression; Potency, µM (doses to about 56.7 µM), most hits filed as cytotoxic; S2 cells (HEK-293 line with an ATXN2-luciferase reporter) viability, CellTiter-Fluor protease fluorescence, 24 h; AID 651635, 2014; 400,000 compounds, 0.49% hits; further: nearly all actives have a fitted effect of over 40% in size
USP1-UAF1 inh = Inhibitors of USP1/UAF1: Primary Screen | recombinant USP1/UAF1, Ub-Rhodamine cleavage fluorescence | Potency, µM (doses to about 57.1 µM), usual class: inhibitors | 390,000 compounds, 0.23% hits | AID 743255, 2014; further: nearly all actives have a fitted effect of over 60% in size
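USP1/UAF1 complex (1 nM) preincubated 15 min at room temperature with compound, then Ub-Rho substrate (150 nM final) added. Kinetic fluorescence at 480/540 nm over 6 reads at 60 s intervals; 50 mM HEPES pH 7.8, 0.5 mM EDTA, 0.1 mg/ml BSA, 1 mM TCEP, 0.01% Tween-20.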
USP2a inh = qHTS Assay for Inhibitors of Ubiquitin-specific Protease USP2a Using CHOP2 as the Reporter | 330,000 compounds, 0.01% hits | Potency, µM (series often up to 38.3 µM), usual class: inhibitors | USP2 core, Ub-CHOP2 coupled fluorogenic reporter, 485/531
Target sequence (O75604 whole entry, looked up): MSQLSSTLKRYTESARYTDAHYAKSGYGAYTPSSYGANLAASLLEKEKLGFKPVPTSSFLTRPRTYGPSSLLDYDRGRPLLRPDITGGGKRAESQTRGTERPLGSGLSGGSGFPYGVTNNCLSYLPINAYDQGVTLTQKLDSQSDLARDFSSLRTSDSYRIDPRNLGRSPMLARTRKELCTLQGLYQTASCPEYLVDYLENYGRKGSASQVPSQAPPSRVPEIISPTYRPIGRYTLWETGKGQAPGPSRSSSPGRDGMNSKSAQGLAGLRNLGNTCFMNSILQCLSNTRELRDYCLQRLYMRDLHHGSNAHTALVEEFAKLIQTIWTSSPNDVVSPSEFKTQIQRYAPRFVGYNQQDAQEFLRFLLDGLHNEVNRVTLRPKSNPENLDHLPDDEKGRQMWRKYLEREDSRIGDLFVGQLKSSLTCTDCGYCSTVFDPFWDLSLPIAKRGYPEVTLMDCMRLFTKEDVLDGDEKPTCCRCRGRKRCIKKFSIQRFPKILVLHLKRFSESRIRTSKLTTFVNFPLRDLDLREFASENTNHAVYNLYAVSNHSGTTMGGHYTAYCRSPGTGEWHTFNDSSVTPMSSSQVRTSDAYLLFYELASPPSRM
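Deubiquitinase activity read as fluorescence (485/531 nm) after Ub-CHOP2 cleavage activates the enterokinase reporter on its substrate; USP2 core 10nM, Ub-CHOP2 and substrate 25nM each, 30min compound preincubation then 60min RT; data normalized to NEM, curves fitted.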
ATXN2 expr inh = Primary qHTS for Inhibitors of ATXN expression | Potency, µM (highest dose often 57 µM), most hits filed as inhibitors | HEK-293 ATXN2-luciferase reporter, luminescence, 24 h | AID 1745845, 2022 | 360,000 compounds, 0.72% hits; further: nearly all actives have a fitted effect of over 55% in size
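qHTS (up to 57 uM final) was run with 24 h compound exposure of reporter cells at 37 °C. Each well was multiplexed: SteadyGlo luminescence measured ATXN2-luciferase expression after a fluorogenic Gly-Phe-AFC viability readout (25 uM final).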
Numbers stand for hits; – = inactive; ? = inconclusive; · = not tested or not shown; [ ] = remark or other dose. Only some compounds are listed: those with a hit (about 4.8% of all), similar ones and a draw of the others. Unless noted, the call rests on the fitted dose curve; in most records, active means well fitted curve in the direction sought with a large enough effect; inconclusive means small, poorly fitted or top-dose-only effect, or another doubt; inactive means no such curve, though single readings can be large; an effect the other way counts as inactive or inconclusive.

SMILES | IL-1B inflam inh | ATXN viability | USP1-UAF1 inh | USP2a inh | ATXN2 expr inh
CCNc1cc(NC2CCC(O)CC2)nc(Nc2ccc3c(ccn3Cc3ccccc3)c2)n1 (stereo not drawn) | · | · | · | · | –
O=C1OC(c2ccccc2)c2ccccc21 (stereo not drawn) | – | – | – | – | –
Cc1ccc2nsnc2c1NC(=O)c1ccc([N+](=O)[O-])o1 | -92 | – | – | – | –
CN(c1ccccc1)c1ccc(/C=C/[N+](=O)[O-])cc1 | -107.4 | · | ? | – | –
Cc1nc2ccc(C(=O)NCCCn3ccnc3)cn2c1N(C)CC1CCCCC1 | ? | ? | · | · | –
CCO[C@@H]1O[C@H](C(COCc2ccccc2)OCc2ccccc2)[C@H](OCc2ccccc2)[C@H]1O (stereo partly drawn) | · | – | · | · | –
CC1CCN(c2nc3ccccc3nc2SCC(=O)Nc2ccccc2C(C)C)CC1 | · | – | ? | · | –
C=CCc1cc(Cl)ccc1OCCCNC(C)C | -59 | · | – | – | –
COc1ccc(-n2c(SCc3ccccc3F)nc3c([nH]c4ccccc43)c2=O)cc1OC | · | – | – | · | –
OC(c1ccc2c(c1)CN(Cc1cccc3nccnc13)CCO2)C1CCCCC1 (stereo not drawn) | · | – | · | · | ·
CC(=O)c1ccc(NC(=O)NC2CCCCCCC2)cc1 | -66 | – | – | – | –
Cc1ccccc1CC(=O)Nc1ccc(S(=O)(=O)N2CCOCC2)cc1 | – | – | – | – | –
CCC(=O)N(CC)C1=C(O)c2ccccc2C(=O)C1=O | – | · | 25µM | – | –
CCOC(=O)CCCCC(=O)c1[nH]c(=O)[nH]c1Cn1cnc2ccccc21 | -53.9 | – | – | – | –
O=S(=O)(c1c(Cl)cc(Br)cc1Cl)N1CCN(C(=S)NC2CC2)CC1 | -85 | – | – | – | ?
O=C(Nc1ccncc1)Nc1cc(Cl)ccc1Cl | -54 | – | – | – | –
Cc1cc(N/N=C/c2ccc(Cl)cc2)nc(NCc2ccccc2)n1 | -84 | ? | – | – | –
CC1(C)COC(/C=C/c2cccc([N+](=O)[O-])c2)=N1 | -107 | ? | – | – | ?
CCC(=O)N1CCc2cc(Br)cc(S(=O)(=O)NCCc3ccc(C)cc3)c21 | · | · | – | · | ·
CC1(C)CC[C@]2(C(=O)O[C@@H]3O[C@H](CO)[C@@H](O)[C@H](O)[C@H]3O)CC[C@]3(C)C(=CCC4[C@@]5(C)CC[C@H](O[C@@H]6O[C@H](C(=O)O)[C@@H](O[C@H]7OC[C@@H](O)[C@@H](O)[C@@H]7O)[C@H](O)[C@H]6O)C(C)(C)C5CC[C@]43C)[C@@H]2C1 (stereo partly drawn) | – | – | – | – | –
CC(C)C[C@H]1CNC(=S)N1CC1CCCN1C[C@H](Cc1ccc(O)cc1)N1C[C@H](Cc2ccccc2)N(CC2CCCCC2)C1=S (stereo partly drawn) | -53.7 | ? | – | · | –
CCCn1c2ccc(F)cc2c2nnc(SCCN3CCCCC3)nc21 | – | ? | – | – | –
C[C@]12CC[C@@H]3c4ccc(O)cc4CC[C@H]3[C@H]1CC[C@H]2O | · | · | · | · | –
Cc1ccc(C)c(S(=O)(=O)Nc2ccc(O)c3ccccc23)c1 | – | ? | – | – | ·
CCN(CCO)c1nc(N2CCCCC2)c2cnn(C)c2n1 | – | – | – | – | ·
SMILES | IL-1B inflam inh | ATXN viability | USP1-UAF1 inh | USP2a inh | ATXN2 expr inh
Cc1ccc(-c2nc(C#N)c(N3CCC(C)CC3)o2)cc1 | – | – | – | – | –
O=C(NC1CCCC1)c1cc2nc(-c3ccccc3)cc(-c3ccccc3)n2n1 | – | – | – | – | ·
Cc1ccc(-c2csc3ncnc(SCC(=O)Nc4nnc(C)s4)c23)cc1 | – | – | – | – | –
CCCS(=O)(=O)NCc1c(C)ncc2c1CCN(C(=O)c1ccc3[nH]c4c(c3c1)CCCC4)C2 | · | – | · | · | ·
O=C1NC(=S)S/C1=C\C=C\c1ccc([N+](=O)[O-])o1 | -98 | 8.9µM | – | – | ?
CCCCNC(=O)C1(C)CCCCN1C(=O)c1cc(OC)ccc1Br (stereo not drawn) | -95.9 | – | · | · | –
N#CC1=C(N)Oc2n[nH]c(-c3cccnc3)c2C1c1ccc([N+](=O)[O-])o1 (stereo not drawn) | -97.1 | ? | – | – | –
Cc1ccc(-c2nn(CC(=O)NCc3cc(-c4nn(C)c(=O)c5ccccc45)ccc3C)c(=O)c3ccccc23)cc1 | – | 13µM | – | – | 11µM
Cc1ccc(C(=O)N/N=C/c2cc(Br)ccc2O)cn1 | – | ? | – | – | 2µM
Oc1ccc(C[C@H]2CNC(=S)N2CC2CCCN2C[C@H](Cc2ccc(O)cc2)N2C[C@H](Cc3ccccc3)N(CC3CCCCCC3)C2=S)cc1 (stereo partly drawn) | -65.8 | – | ? | · | –
O=C(NCCc1ccccc1F)C1CC(=O)N(c2ccc3c(c2)OCCO3)C1 (stereo not drawn) | – | – | – | · | ·
CC(=O)Nc1ccc(C(=O)N/N=C/c2ccccc2OCc2ccccc2)cc1 | – | ? | – | – | –[11.3 µM]
CCN(CC)S(=O)(=O)c1ccc(N2CCOCC2)c(NC(=O)c2cc(C)cc(C)c2)c1 | -51 | – | – | – | –
CN1CCCC(CNC(=O)c2cnn(-c3nccc(-c4cccs4)n3)c2C2CC2)C1 (stereo not drawn) | · | – | · | · | ·
Cc1cc(-c2ccc([N+](=O)[O-])cc2)cc(C)n1 | – | – | – | · | –
COc1ccccc1NC(=O)CSc1nnc(CNC(=O)c2cccs2)o1 | -77.0 | – | – | – | –
CCn1c(Sc2ccc([N+](=O)[O-])cn2)nnc1-c1ccco1 | -81.7 | – | – | – | –[11.3 µM]
CNC(=S)/N=C(\Nc1ccc(C)cc1)c1ccccc1 | · | – | – | – | –
O=C(Nc1ccc(N2CCN(C(=O)c3ccccc3)CC2)cc1)c1ccc(Br)o1 | -54 | – | – | – | –
COc1ccc(C(CNC(=O)C(C)Sc2ccccc2)N2CCOCC2)cc1 (stereo not drawn) | – | – | – | · | –
Oc1ccc(N2CCN(c3nc(-c4cccs4)nc4ccccc34)CC2)cc1 | ? | ? | – | – | ?
O=C(Cn1c2[n+](c3ccc(C(F)(F)F)cc31)CCCCC2)Nc1ccc(Br)cc1 | – | – | – | – | ·
Cc1cc(-c2ccc(/C=N/n3cnnc3)o2)c(C)c([N+](=O)[O-])c1 | -71 | – | – | – | –
NC(=O)NN=Cc1ccc([N+](=O)[O-])o1 | · | · | · | · | –
COc1ccc(NC(=O)CSc2ncc(-c3ccc(F)cc3)n2Cc2ccco2)cc1 | -62 | – | – | – | –
SMILES | IL-1B inflam inh | ATXN viability | USP1-UAF1 inh | USP2a inh | ATXN2 expr inh
O=C(CCS(=O)(=O)c1nc(-c2cccs2)cc(C(F)(F)F)n1)Nc1ccc(OC(F)(F)F)cc1 | · | 16µM | 14µM | · | –
COc1cc(C(=O)N(CCc2ccccc2)C2=CC3CCC(C2)N3C)cc(OC)c1OC (stereo not drawn) | – | ? | – | – | –
CN(CC(=O)Nc1ccc(OC(F)(F)F)cc1)C(=O)Cc1c(Cl)cccc1Cl | -55 | – | – | – | –
Cc1ccc(-n2c(-c3ccccc3)c[n+]3c2CCC3)cc1 | -73 | ? | – | – | –[11.3 µM]
O=S(=O)(Nc1cccc2ncccc12)c1cccs1 | -64 | ? | – | – | 3.2µM
N#C/C(=C\c1cccc(NC(=O)c2ccccc2Cl)c1)C(=O)NCCc1ccccc1 | -101 | – | – | – | –
Cc1cccc(NC(=O)C(=O)NNC(=O)c2ccc(C(C)(C)C)cc2)c1 | – | – | – | – | –
CN1CCN(S(=O)(=O)c2ccc(Sc3nnnn3-c3ccccc3)c([N+](=O)[O-])c2)CC1 | -74 | · | – | – | ?
